Assay [1] is described as follows: qHTS for inhibitors of adenylyl cyclases using a fission yeast platform: a pilot screen against the NCATS LOPAC library (AID 1347410). Summed up:
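GFP from fbp1-GFP reporter, read by Acumen laser cytometry, indicates AC inhibition in fission yeast expressing AC9, GNAS and PDE4D2. Cells grown 18 h in the dark at 30C with compounds, final up to 57 uM.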
In general terms: qHTS replaces the single test concentration by a dilution series.

Assay [2] addresses Protein phosphatase 1D (Homo sapiens) (UniProt O15297). The assay is described as follows: Rhodamine-PBP qHTS Assay for Modulators of WT P53-Induced Phosphatase 1 (WIP1) (AID 1347425). Summed up: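 The read-out is the change in Rhodamine-PBP fluorescence (f1 - f0, ex 525/em 598 nm) as Pi is released, read each minute for 11 min. Final reaction: 5 nM WIP1, 10 uM phosphopeptide VEPPL-pS-QETFS, 10 uM Rh-PBP, 50 mM Tris-HCl pH 7.5, 30 mM MgCl2. Compound was preincubated with enzyme for 1 hour at room temperature.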

Assay [3] can be described thus: Validation qHTS assay for inhibitors of Activation Induced Cytidine Deaminase (AID): UDG Counterscreen signal (AID 1347427). In a few lines:
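Fluorescence at 560 nm excitation, 665 nm emission reports UDG signal after 250 mM NaOH (2x) addition and 30 min. Enzymes (AID 1 uM, UDG 2 U/mL, at 4/3x) preincubated 10 min with compound, then 4 h with 4x 250 nM DJC20/DJC23 substrate at room temperature.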

Assay [4] addresses Single-stranded DNA cytosine deaminase (Homo sapiens) (UniProt Q9GZX7). In words: Validation qHTS assay for inhibitors of Activation Induced Cytidine Deaminase (AID): AID signal (AID 1347429). Summed up: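 AID+UDG coupled FRET deamination; cpds up to 114 uM final; DJC20/DJC23 substrate, 4 hr RT; NaOH stop, 30 min RT; read Ex 540/Em 590.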
A short description of assay [5]: Primary qHTS for inhibitors of SARS-S pseudo-typed particle cell entry (AID 1479145; calls by dose curve; also: nearly all actives have a fitted effect of over 45% in size; also: potency is read from the fitted curve at half-maximal effect).
Assay [6] addresses Calcium and integrin-binding protein 1 (Homo sapiens) (UniProt Q99828). The assay is described as follows: Confirmatory qHTS for Identification of Calcium Integrin Binding Protein 1 (CIB1) Competitor (AID 1508617). Also: nearly all actives have a fitted effect of over 65% in size. In a few lines:
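Compounds at up to 114 uM final met 1 uM GST-tagged CIB1 for 15 min at room temperature (HEPES pH 7.4, 5 mM CaCl2). FITC-labelled alphaIIb peptide, 100 nM, added; polarization read after 15 min more.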

Assay [7] shares this target. The assay is described as follows: Validation qHTS for Identification of Calcium Integrin Binding protein 1 (CIB1) Competitor (AID 1508618). Also: potency is read from the fitted curve at half-maximal effect. In a few lines: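 CIB1-GST (1 uM final) incubated 15 min at room temperature with compounds (up to 114 uM), then FITC-labelled alphaIIb peptide (100 nM) added. FP read (Ex 480/Em 540) after 15 min, pH 7.4 buffer containing 5 mM CaCl2.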

The target is the same in assay [8]. In words: Primary qHTS for Identification of Calcium Integrin Binding Protein 1 (CIB1) Competitor (AID 1508620). Also: potency is read from the fitted curve at half-maximal effect. Summed up: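 Fluorescence polarization competition: GST-tagged CIB1 (1 uM final) preincubated with compound 15 min at room temperature, then FITC-labelled alphaIIb peptide (100 nM final) added. After 15 min at room temperature, polarization read at Ex 480/Em 540.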

The nature of assay [9]: Primary qHTS for small molecule stabilizers of the endoplasmic reticulum resident proteome: Secreted ER Calcium Modulated Protein (SERCaMP) assay (AID 1508630). In a few lines: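 The SH-SY5Y reporter protocol was run at 3 concentrations up to 38.3 uM (primary) or 11 concentrations (follow-up): 16 h compound, 100 nM thapsigargin for 4 h, then extracellular luciferase luminescence.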

Assay [10] has as its target Protein phosphatase 1D (Homo sapiens) (UniProt O15297). The assay is described as follows: RapidFire Mass Spectrometry qHTS Assay for Modulators of WT P53-Induced Phosphatase 1 (WIP1) (AID 1347424). Also: series mostly up to about 63 µM. Summed up:
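RapidFire MS readout of dephosphorylated VEPPL-S-QETFS product, with 1 uM isotope-labelled peptide standard. Reaction: 10 nM WIP1, 2 uM phosphopeptide substrate, 5 min, room temperature, after 1 h compound preincubation; stopped with 0.5% formic acid.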

A short description of assay [11]: Primary qHTS for Huh7 cytotoxicity: counterscreen for inhibitors of MERS-S pseudotyped particle cell entry (AID 1479147; calls by dose curve).
The nature of assay [12]: Primary qHTS for Vero E6 cytotoxicity: counterscreen for inhibitors of SARS-S pseudo-typed particle cell entry (AID 1479150; calls by dose curve).
Assay [13] is described as follows: Primary qHTS for inhibitors of La Crosse Virus (LACV) - induced cell death in SH-SY5Y cells (AID 1508616).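 Also: top concentration of the series differs between compounds; higher means more rescue of cells from virus-induced death.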 Summed up: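 Cytopathicity rescue screen: compounds pinned onto SH-SY5Y cells, which are then infected with LACV (MOI 0.01) and held 6 days at 37C. Percent activity is scaled between infected DMSO control and uninfected DMSO control.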
A short description of assay [14]: qHTS to identify inhibitors of the type 1 interferon - major histocompatibility complex class I in skeletal muscle: primary screen against the NCATS Mechanism Interrogation Plate v5.0 (MIPE) Libary (AID 1347411). Also: nearly all actives have a fitted effect of over 65% in size. Summed up:
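HLA-B HiBit myoblasts, dexamethasone-free medium + 4 ng/ml IFN-b, 24 h compound, 11-pt 1:3 from 46 uM final. Readout: Nano-Glo HiBiT lytic luminescence after 10 min lysis, RT.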

The nature of assay [15]: Primary qHTS for inhibitors of MERS-S pseudo-typed particle cell entry (AID 1479149; calls by dose curve; also: nearly all actives have a fitted effect of over 60% in size).
A short description of assay [16]: Confirmatory qHTS for small molecule stabilizers of the endoplasmic reticulum resident proteome: Secreted ER Calcium Modulated Protein (SERCaMP) assay (AID 1508628). Also: series mostly up to about 76 µM; nearly all actives have a fitted effect of over 40% in size. In a few lines:
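GLuc-SERCaMP-expressing SH-SY5Y cells, pretreated 16 h with compound, are challenged with thapsigargin to empty ER calcium stores; after 4 h, coelenterazine is added directly to the medium and luminescence is imaged.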

Values without a mark were called inactive. Records with an inconclusive call do not appear. Calls of active or inactive are those of the source. Unless noted, calls follow the shape of the dose curve; as a rule, active = well fitted curve in the direction sought with a large enough effect; inconclusive = small, poorly fitted or top-dose-only effect, or another doubt; inactive = no such curve, though single readings can be large; an effect the other way counts as inactive or inconclusive.

Sequence of Protein phosphatase 1D (Homo sapiens) (O15297 whole entry, looked up): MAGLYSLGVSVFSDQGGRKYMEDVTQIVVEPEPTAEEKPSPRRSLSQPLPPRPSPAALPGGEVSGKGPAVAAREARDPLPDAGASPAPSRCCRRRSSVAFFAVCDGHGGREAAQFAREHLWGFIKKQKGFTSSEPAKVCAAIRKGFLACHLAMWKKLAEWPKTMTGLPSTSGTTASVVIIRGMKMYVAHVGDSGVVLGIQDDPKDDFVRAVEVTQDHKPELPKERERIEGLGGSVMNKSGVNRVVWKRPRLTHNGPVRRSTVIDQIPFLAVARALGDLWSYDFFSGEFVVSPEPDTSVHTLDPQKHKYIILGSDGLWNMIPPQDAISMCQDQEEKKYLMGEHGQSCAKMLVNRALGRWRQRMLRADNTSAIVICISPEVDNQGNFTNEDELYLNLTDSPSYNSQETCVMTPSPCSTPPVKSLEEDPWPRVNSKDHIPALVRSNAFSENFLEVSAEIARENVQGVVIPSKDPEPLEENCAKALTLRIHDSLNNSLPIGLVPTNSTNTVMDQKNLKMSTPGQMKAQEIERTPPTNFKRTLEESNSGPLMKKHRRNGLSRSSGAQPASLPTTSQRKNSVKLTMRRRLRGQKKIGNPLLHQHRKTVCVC
Sequence of Single-stranded DNA cytosine deaminase (Homo sapiens) (Q9GZX7 whole entry, looked up): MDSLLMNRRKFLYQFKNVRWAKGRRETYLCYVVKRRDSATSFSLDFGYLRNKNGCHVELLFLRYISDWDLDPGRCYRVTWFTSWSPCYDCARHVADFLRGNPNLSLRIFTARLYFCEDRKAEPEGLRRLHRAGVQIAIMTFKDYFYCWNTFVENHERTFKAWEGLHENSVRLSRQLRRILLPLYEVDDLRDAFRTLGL
Sequence of Calcium and integrin-binding protein 1 (Homo sapiens) (Q99828 whole entry, looked up): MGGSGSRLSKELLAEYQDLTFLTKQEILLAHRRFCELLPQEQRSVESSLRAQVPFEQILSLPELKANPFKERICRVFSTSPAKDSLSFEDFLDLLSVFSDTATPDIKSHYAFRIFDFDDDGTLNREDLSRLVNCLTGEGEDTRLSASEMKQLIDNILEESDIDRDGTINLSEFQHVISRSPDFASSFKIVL

In the case of `CC[C@@H](CO)NC(=O)[C@@H]1C=C2c3cccc4c3c(cn4C)C[C@H]2N(C)C1`, the compound was classed as inactive in [1], in [2], in assay [3], in assay [4], in [6] and in assay [9]. For the same compound, in assay [5], the Potency entry is “inactive”. Moreover, the Potency in [7] and in assay [8] was 44.7 µM (active) in each case.

In the case of `O=c1[nH]c2ccccc2n1C1CCN(CCCC(c2ccc(F)cc2)c2ccc(F)cc2)CC1`, the call in [1], in assay [2], in [3], in [4] and in assay [9] was inactive. For the same compound, the Potency result in [10], in assay [11], in assay [12], in assay [13], in [7] and in assay [8] was “inactive” each time. Moreover, the Potency in assay [5] was 11.2 µM (active).

Consider `Cc1cccc(C)c1NC(=O)CN1CCCC1=O`, for which the call in assay [1], in assay [2], in assay [3], in assay [4] and in [9] was inactive. Also, the Potency result in [14], in assay [13], in assay [7] and in assay [8] was “inactive” in each case.

`CC[C@@H](CO)NC(=O)[C@@H]1C=C2c3cccc4[nH]cc(c34)C[C@H]2N(C)C1`: the compound was called inactive in assay [1], in assay [2], in assay [3], in assay [4] and in assay [9]. In addition, the Potency entry in assay [5], in assay [11], in [15], in assay [12] and in [13] was “inactive” each time.

For `CNCC(O)c1ccc(O)cc1` (stereo unspecified), the outcome in [1], in assay [2], in assay [3], in [4] and in assay [9] was inactive. Besides, the Potency result in [14], in assay [10], in [13], in [7] and in assay [8] was “inactive” throughout.

As to `CCCN1CCC[C@@H]2Cc3nc(N)ncc3C[C@H]21`, the compound was called inactive in assay [1], in [2], in assay [3], in [4] and in assay [9]. Further, the Potency entry in assay [10], in assay [7] and in assay [8] was “inactive” each time.

As to `CCC1(C2=NCCN2)Cc2ccccc2O1` (stereo unspecified), the compound was classed as inactive in [1], in assay [2], in [3], in assay [4] and in assay [9]. Moreover, the Potency entry in assay [13], in [7] and in assay [8] was “inactive” throughout.

In the case of `Cc1ccc(S(=O)(=O)N[C@@H](CCCCN)C(=O)CCl)cc1`, the result in [1], in assay [2], in assay [3], in assay [4] and in [9] was inactive. Besides, the Potency result in assay [10], in assay [13], in [7] and in assay [8] was “inactive” in each case.

For the compound `CC(=O)[C@H]1CC[C@H]2[C@@H]3CC[C@H]4C[C@H](O)CC[C@]4(C)[C@H]3C(=O)C[C@]12C`, the outcome in assay [1], in assay [2], in assay [3], in [4] and in assay [9] was inactive. Also, the Potency entry in assay [13], in [7] and in [8] was “inactive” in each case.

For the compound `COC[C@@H](NC(C)=O)C(=O)NCc1ccccc1`, the Potency result in assay [14], in [10], in assay [13], in [8] and in [16] was “inactive” throughout. Moreover, the compound was classed as inactive in assay [2] and in assay [9].

Take `CC(O)(CS(=O)(=O)c1ccc(F)cc1)C(=O)Nc1ccc(C#N)c(C(F)(F)F)c1` (stereo unspecified): the result in [1] and in [9] was inactive. Further, the Potency entry in [14], in [13], in assay [7] and in assay [8] was “inactive” each time.

(Values after PubChem BioAssay (NCATS).)
